What was measured:
Type in all cases: functional
[1] = target: Solute carrier family 2, facilitated glucose transporter member 1 (Homo sapiens) (UniProt P11166); test: ST_JUDE_LEISH: Cytotoxicity at 2uM final concentration against transgenic Leishmania Mexicana promastigotes LmGLUT1 that are glucose transport deficient and complemented with the human glucose transporter GLUT1. Activity is measured by DNA content using SYBR green in vitro
[2] = target: Hexose transporter 1 (Plasmodium falciparum) (UniProt O97467); test: ST_JUDE_LEISH: Cytotoxicity at 2uM final concentration against transgenic Leishmania Mexicana promastigotes LmPfHT that are glucose transport deficient and complemented with the Plasmodium falciparum hexose transporter. Activity is measured by DNA content using SYBR green in vitro
[3] = target: Glucose transporter (Leishmania mexicana) (UniProt O61059); test: ST_JUDE_LEISH: Cytotoxicity at 2uM final concentration against transgenic Leishmania Mexicana promastigotes LmGT2 that are glucose transport deficient and complemented with the L. Mexicana glucose transporter 2. Activity is measured by DNA content using SYBR green in vitro

Solute carrier family 2, facilitated glucose transporter member 1 (Homo sapiens), sequence (P11166 whole entry): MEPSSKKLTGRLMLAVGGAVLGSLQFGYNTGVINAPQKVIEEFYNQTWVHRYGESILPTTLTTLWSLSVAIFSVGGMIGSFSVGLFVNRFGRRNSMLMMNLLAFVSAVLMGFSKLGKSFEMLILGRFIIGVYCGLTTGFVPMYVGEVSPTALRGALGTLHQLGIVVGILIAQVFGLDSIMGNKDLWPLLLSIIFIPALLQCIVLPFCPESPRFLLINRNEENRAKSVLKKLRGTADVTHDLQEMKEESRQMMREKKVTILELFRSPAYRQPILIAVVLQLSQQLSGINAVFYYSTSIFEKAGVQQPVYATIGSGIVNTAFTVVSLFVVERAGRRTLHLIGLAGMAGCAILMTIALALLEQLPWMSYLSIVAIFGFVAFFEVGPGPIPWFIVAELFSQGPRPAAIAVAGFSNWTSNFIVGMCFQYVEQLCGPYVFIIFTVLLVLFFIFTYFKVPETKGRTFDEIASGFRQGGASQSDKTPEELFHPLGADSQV

| SMILES | inhibition [1] | inhibition [2] | inhibition [3] |
| --- | --- | --- | --- |
| CN(c1ccccc1C(=O)Nc1ccccc1Oc1ccccc1)S(=O)(=O)c1ccccc1 | 0.02% | 0.41% | 5.08% |
| CCCC(N)C(=O)NC1CCN(c2c(F)c(N)c3c(=O)c(C(=O)O)cn4c3c2Oc2ccccc2-4)C1 (centres undefined) | 82.5% | 82.6% | 76.2% |
| Cc1cc(NCCCCCCCCNc2cc(C)nc3ccccc23)c2ccccc2n1 | -0.97% | 1.84% | 0.69% |
| Cc1[nH]c(-c2ccc(F)cc2)cc1C(=O)NC1CCN(Cc2ccccc2)CC1 | 1.59% | 3.23% | -0.98% |
| CCNc1cc(C(=O)N[C@@H](Cc2ccccc2)[C@H](O)CNC2CCCCC2)cc(N2CCCCS2(=O)=O)c1 | 8.15% | 4.98% | 7.3% |
| CCc1cn(C)c2c(N3CCCC3=O)cc(C(=O)N[C@@H](Cc3ccccc3)[C@H](O)CNC(C)(C)c3cccc(C(F)(F)F)c3)cc12 | 4.78% | 3.46% | -1.12% |
| COc1ccc2[nH]c(C)cc(=NN=Cc3ccccc3)c2c1 | -2.87% | 0.32% | -0.26% |
| Cc1[nH]c(C)c(-c2ccc(C#Cc3ccc(F)cc3F)cc2)c(=O)c1Br | -0.29% | 1.21% | 0.22% |
| NC1=NC(c2ccccc2)N(OCc2ccccc2)C(N)=N1 (centres undefined) | 0.52% | 0.08% | 0.06% |
| Cc1nn(CC(C)C)c2sc(C(=O)N3CCN(S(=O)(=O)c4ccc(C#N)cc4)CC3)cc12 | 10.3% | 8.28% | 5.07% |
| Cc1[nH]c(C)c(-c2ccc(CCc3ccc(N)cc3)cc2)c(=O)c1Cl | 4.43% | 6.39% | 1.77% |
| O=C(Nc1ccc(-c2cccc(-c3nc4cc(C(F)(F)F)ccc4[nH]3)c2)cc1)c1ccoc1 | 4.69% | 3.58% | 3.22% |
| O=C(NCCCCN1CCC(c2ccc3c(c2OCc2ccncc2)CCCC3)CC1)c1ccc(-c2ccc(C(F)(F)F)cc2)cc1 | 1.51% | 1.48% | 0.42% |
| FC(F)(F)c1ccc2[nH]c(-c3ccc(-c4ccc(CNCC5CCCO5)cc4)cc3)nc2c1 (centres undefined) | 3.49% | 2.61% | 1.84% |
| CC(C)c1ccc(-c2noc(SCC(=O)N3CCCCC3C)n2)cc1 (centres undefined) | -2.1% | 1.89% | -2.55% |
| OC1=C2C(=Nc3ccccc3SC2c2ccccc2)c2ccccc21 (centres undefined) | 4.3% | 5.31% | 1.01% |
| C=CCc1ccccc1OCC(O)CN(C1CCCCC1)C1CCCCC1 (centres undefined) | -1.79% | -2.31% | 5.77% |

| SMILES | inhibition [1] | inhibition [2] | inhibition [3] |
| --- | --- | --- | --- |
| NC(=O)c1ccc(C(=O)Nc2cccc(-c3cccc(-c4nc5cc(C(F)(F)F)ccc5[nH]4)c3)c2)cc1 | 3.29% | 5.6% | 2.11% |
| CN1CCN(c2ccc3nccc(CCN4CCC(NCc5ccc6c(n5)NC(=O)CO6)CC4)c3n2)CC1 | -0.03% | -0.01% | -0.12% |
| CN1CCC(Oc2ccc(Nc3nccc(NCC(O)c4ccccc4)n3)cc2Cl)CC1 (centres undefined) | -2.84% | -3.54% | -6.09% |
| COC(=O)C(C)NCC(=O)c1ccccc1 (centres undefined) | 6.16% | 6.12% | 6.79% |
| O=C(Nc1ccc(I)cc1)N1CCc2sccc2C1CN1CCCCC1 (centres undefined) | 12.2% | 9.79% | 10.5% |
| CCC1CCCCN1S(=O)(=O)c1ccc(NC(=O)c2cc(C)on2)cc1 (centres undefined) | 2.22% | 0.15% | 3.74% |
| CCN(CC)CCCOC(=O)c1ccc2c(c1)-c1ccc(C(=O)OCCCN(CC)CC)c3cccc-2c13 | 6.8% | 3.93% | 4.24% |
| COc1ccc(/C=C/C(=O)N2CCc3cc4nccc(N5CCN6CCC[C@H]6C5)c4cc32)cc1 | 3.43% | 4.78% | 4.53% |
| CC(C)c1ccc(CN(C)CCCCNC(=O)c2ccc(NC(=O)c3ccc(Cl)cc3)cc2)cc1 | -0.05% | -0.96% | -1.07% |
| Cc1nc(N)nc(N)c1OCCCOc1ccccc1Br | 46.9% | 61.8% | 43.6% |
| Cc1cccc2nc(-c3ccc(-c4ccc(CN5CCCCC5)cc4)s3)[nH]c12 | 4.61% | 2.36% | 3.32% |
| Cc1cccc2nc(-c3ccc(-c4ccc(CNCc5cnn(-c6ccccc6)n5)cc4)s3)[nH]c12 | -1.78% | -1.57% | -1.83% |
| COCCN1CCC(N(CC2(O)CCN(c3ccc(C(F)(F)F)cc3)CC2)C(=O)Cn2c(SCc3cccc(F)c3F)cc(=O)c3ccccc32)CC1 | -0.38% | 0.65% | 0.85% |
| Cn1cc(CN2CCCC(COC(c3ccc(F)cc3)c3ccc(F)cc3)C2)cn1 (centres undefined) | 2.32% | 1.9% | 1.84% |
| O=C(/C=C/c1ccc(Cl)c(Cl)c1)NCCCCCN1CCCN(C(=S)Nc2ccc(Cl)c(Cl)c2)CC1 | -0.53% | -1.2% | 0.13% |
| COc1ccc(CNCc2cccc(-c3csc(-c4nc5ccccc5[nH]4)c3)c2)cc1 | -1.65% | -1.34% | 2.49% |
